The values that follow come from PubChem BioAssay.

Experiment [1] is described as follows: A549 cell viability effects, profiling panel, calcein-AM fluorescence, 48 h, basal (AID 1162). Further: test concentration not given here. Conditions: higher = more signal.
A short description of experiment [2]: adipocyte viability effects, profiling panel, cell-based, 3T3-L1 adipocytes, calcein-AM fluorescence, 48 h, basal (AID 1163). Further: test concentration not given here. Conditions: 3T3-L1 adipocytes viability, higher = more signal.
Experiment [3] is described as follows: HepG2 cell viability effects, profiling panel, calcein-AM fluorescence, 48 h, basal (AID 1164). Further: test concentration not given here. To be noted: higher = more signal.
The nature of experiment [4]: MM1S cell viability effects, profiling panel, calcein-AM fluorescence, 48 h, basal (AID 1165).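 Further: viability of MM1S multiple myeloma cells under basal unstimulated conditions; test concentration not given here.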 To be noted: higher = more signal.
The nature of experiment [5]: basal RPMI8226 viability, no added stimulus, profiling panel, cell-based, calcein-AM fluorescence, 48 h, PK04 Diversity Set (AID 1166).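 Further: cells grown under basal conditions without added stimulus; test concentration not given here.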 To be noted: RPMI8226 myeloma viability, higher = more signal.
A short description of experiment [6]: basal HepG2 mitochondrial membrane potential changes, profiling panel, cell-based, JC-1 fluorescence, 24 h, 100 nL compound (AID 1167). Further: test concentration not given here. Conditions: higher = more signal.
The nature of experiment [7]: basal 3T3-L1 adipocyte mitochondrial potential changes, profiling panel, cell-based, JC-1 fluorescence, 3T3-L1 adipocytes, 24 h, 100 nL compound (AID 1168). Further: test concentration not given here. To be noted: JC-1 mitochondrial fluorescence, higher = more signal, called active from +8 up or from −8 down.
The nature of experiment [8]: basal RPMI8226 mitochondrial membrane potential changes, profiling panel, cell-based, JC-1 fluorescence, 24 h, 100 nL compound (AID 1169). Further: test concentration not given here. To be noted: RPMI8226 myeloma, JC-1 mitochondrial potential fluorescence, higher = more signal.
Experiment [9] is described as follows: basal MM1S mitochondrial membrane potential changes, profiling panel, cell-based, JC-1 fluorescence, 24 h, 100 nL compound (AID 1170). Further: test concentration not given here. To be noted: higher = more signal.
Experiment [10] in a line: A549 lung cancer cell viability effects, profiling panel, resazurin fluorescence, 24 h, PK04 Diversity Set (AID 1171). Further: test concentration not given here. Conditions: higher = more signal, called active from +8 up or from −8 down.
A short description of experiment [11]: HepG2 liver cancer cell viability effects, profiling panel, resazurin fluorescence, 24 h, PK04 Diversity Set (AID 1172). Further: test concentration not given here. To be noted: higher = more signal. (The colour change of resazurin is a common sign of viable cells or microbes.)
Experiment [12] in a line: basal S. cerevisiae growth modulation, no modifier, primary screen, OD600, strain BY4716, 24 h, basal condition (AID 1173). To be noted: OD600, 24 h, higher = more signal, called active from +8 up or from −8 down.
A short description of experiment [13]: MM1S myeloma cell viability, profiling panel, resazurin fluorescence, basal, 24 h, PK04 Diversity Set (AID 1174).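 Further: MM1S multiple myeloma cell line; test concentration not given here.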 Conditions: higher = more signal, called active from +8 up or from −8 down.
Experiment [14] has as its target Dihydroorotate dehydrogenase (quinone), mitochondrial (Plasmodium falciparum (isolate 3D7)) (UniProt Q08210). In words: PfDHODH enzyme inhibitors, primary screen, biochemical, C-terminal His tag, absorbance 600 nm (AID 1175).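 Further: recombinant parasite enzyme with a five histidine tag at its C terminus; test concentration not given here.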 To be noted: DCIP absorbance 600 nm, higher = more signal, called active from +8 up or from −8 down.
Experiment [15] can be described thus: P. aeruginosa biofilm formation inhibitors, primary screen, strain PAO1, LB-PBS medium, absorbance 600 nm (AID 1176). Further: test concentration not given here. To be noted: P. aeruginosa PAO1 growth/biofilm, A600, 12 h; higher = more signal.
The nature of experiment [16]: S. cerevisiae RM11-1a growth modifiers, primary screen, strain RM11-1a, OD600, basal, 24 h (AID 1177).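 Further: cultures grown under basal conditions with no added stressor; test concentration not given here.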 Conditions: OD600, 24 h, higher = more signal, called active from +8 up or from −8 down.
The nature of experiment [17]: E. coli acrAB mutant growth effects, primary screen, E. coli filamentation inducers, strain DRC39, OD650, 24 h (AID 1178).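 Further: growth measured as culture turbidity by optical density at 650 nm; test concentration not given here.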 To be noted: higher = more signal, called active from +8 up or from −8 down.
A short description of experiment [18]: E. coli acrAB mutant growth effects, primary screen, E. coli filamentation inducers, strain DRC39, OD650, 48 h (AID 1179).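 Further: screen aims at cell division blockers that make cells filament.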 Conditions: E. coli DRC39 delta-acrAB growth, higher = more signal, called active from +8 up or from −8 down.
The nature of experiment [19]: RPMI8226 myeloma cell viability, profiling panel, resazurin fluorescence, basal, 24 h, PK04 Diversity Set (AID 1180).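 Further: RPMI8826 multiple myeloma cell line at 5000 cells per well; test concentration not given here.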 To be noted: higher = more signal.
In experiment [20] the target is E3 ubiquitin-protein ligase XIAP (Homo sapiens) (UniProt P98170). In words: XIAP binders, primary screen, biophysical, small-molecule microarray, fluorescence 635 nm (AID 1181).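 Further: score merges 667 nm emission and signal to noise over triplicate slides.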 To be noted: small-molecule microarray binding, higher = more signal.
Sequence of E3 ubiquitin-protein ligase XIAP (Homo sapiens) (P98170 whole entry, looked up): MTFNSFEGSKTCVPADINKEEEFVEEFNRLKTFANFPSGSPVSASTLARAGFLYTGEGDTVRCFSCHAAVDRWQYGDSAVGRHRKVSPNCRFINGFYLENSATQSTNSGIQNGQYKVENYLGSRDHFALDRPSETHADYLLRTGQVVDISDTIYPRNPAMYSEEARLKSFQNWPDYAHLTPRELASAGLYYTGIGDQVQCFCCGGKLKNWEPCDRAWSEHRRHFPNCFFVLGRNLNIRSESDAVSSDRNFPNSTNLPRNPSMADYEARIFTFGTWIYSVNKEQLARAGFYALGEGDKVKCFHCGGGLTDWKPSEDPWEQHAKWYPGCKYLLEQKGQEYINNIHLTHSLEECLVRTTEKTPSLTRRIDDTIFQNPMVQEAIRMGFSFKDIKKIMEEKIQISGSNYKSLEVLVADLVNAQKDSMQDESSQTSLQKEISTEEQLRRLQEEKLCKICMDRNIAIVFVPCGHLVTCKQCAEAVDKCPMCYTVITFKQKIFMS

Active and inactive are the calls of the source. Unless noted, how the calls were made is not given here.

Sequence of Dihydroorotate dehydrogenase (quinone), mitochondrial (Plasmodium falciparum (isolate 3D7)) (Q08210 whole entry, looked up): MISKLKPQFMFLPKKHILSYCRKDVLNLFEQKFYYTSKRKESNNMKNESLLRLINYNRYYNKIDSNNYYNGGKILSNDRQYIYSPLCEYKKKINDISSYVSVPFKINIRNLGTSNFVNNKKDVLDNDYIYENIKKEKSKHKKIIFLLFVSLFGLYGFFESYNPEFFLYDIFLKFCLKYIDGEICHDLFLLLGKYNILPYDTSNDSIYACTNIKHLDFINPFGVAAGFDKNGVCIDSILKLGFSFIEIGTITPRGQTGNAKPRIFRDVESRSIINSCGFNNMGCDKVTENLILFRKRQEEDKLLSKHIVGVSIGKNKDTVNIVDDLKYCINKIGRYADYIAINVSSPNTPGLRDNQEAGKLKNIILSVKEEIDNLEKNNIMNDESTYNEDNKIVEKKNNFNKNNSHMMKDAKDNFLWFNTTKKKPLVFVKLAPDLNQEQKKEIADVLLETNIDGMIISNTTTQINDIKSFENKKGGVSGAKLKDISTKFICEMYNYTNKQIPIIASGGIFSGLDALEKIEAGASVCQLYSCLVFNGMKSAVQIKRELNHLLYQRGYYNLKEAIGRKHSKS

In the case of `C=CCOC(=O)[C@@H]1[C@H]2C(=O)O[C@H](c3ccccc3)[C@H](c3ccccc3)N2[C@H](c2ccc(OCCOC(=O)[C@H]3C[C@H]4C(=O)N[C@@H](CCCCN(C)C)C(=O)N4[C@H]3c3cccc(OCCO)c3)cc2)[C@@]12C(=O)Nc1ccc(I)cc12`, the z-score in experiment [1] is 0.0169; in [2], -0.859; in experiment [3] it was -0.102; in [4], -0.671; in experiment [5], -0.654; in experiment [6] it was -0.89. Besides, the z-score is 1.12 (inactive) in experiment [7]; -0.374 in experiment [8]; -1.19 in experiment [9]; -0.299 (inactive) in experiment [10]; -0.999 in experiment [11]; 2.24 (inactive) in experiment [12]. In addition, the z-score in experiment [13] was -0.302 (inactive); in experiment [15], 2.57 (inactive); in experiment [16] it was 1.17 (inactive); in experiment [17], -0.0783 (inactive); in experiment [18], -0.0986 (inactive); in experiment [19], -0.209. Moreover, the composite z-score is 0.26 (inactive) in experiment [14] and -0.202 in experiment [20].
As for `COc1ccccc1CN1C(=O)c2ccccc2[C@@H](C(=O)NC(C)C)[C@@H]1c1ccc(CO)cc1`, the z-score in experiment [1] is 1.66; in [2] it was 0.611; in experiment [3], 1.95; in experiment [4], 0.472; in [5] it was 0.717; in [6], 1.63. Besides, the z-score in [7] is -0.41 (inactive); in experiment [8], 0.652; in experiment [9], -0.365; in experiment [10] it was 2.35 (inactive); in [11] it was 1.1; in experiment [12] it was -0.186 (inactive). Moreover, the z-score in experiment [13] is 1.1 (inactive); in [15], -0.963 (inactive); in [16] it was -0.108 (inactive); in experiment [17] it was 0.686 (inactive); in experiment [18], 0.0549 (inactive); in [19] it was 1.17. Further, the figures for the composite z-score in [14] and in experiment [20] were -0.469 (inactive) and 0.0251, respectively.
For `O=C(O)[C@H]1C[C@H]2C(=O)N3CCC[C@H]3C(=O)N2[C@H]1c1cccc(OCCO)c1`, the z-score in experiment [1] is 1.67; in experiment [2], -0.156; in experiment [3] it was 0.601; in experiment [4], 0.792; in experiment [5], -0.8; in experiment [6], 1.96. In addition, the z-score in [7] was -0.652 (inactive); in [8], -0.77; in experiment [9] it was -0.568; in experiment [10], 1.04 (inactive); in experiment [11] it was 1.32; in experiment [12] it was -0.361 (inactive). Besides, the z-score in experiment [13] was 0.209 (inactive); in [15] it was -0.695 (inactive); in [16] it was 0.43 (inactive); in [17] it was 0.481 (inactive); in experiment [18], 0.896 (inactive); in experiment [19], 0.268. Besides, the results for the composite z-score in experiment [14] and in [20] were -0.117 (inactive) and -0.0901, respectively.
Take `O=C(NC1CC1)[C@@H]1c2ccccc2C(=O)N(Cc2ccccc2)[C@H]1c1ccc(CO)cc1`: the z-score in experiment [1] was 1.3; in experiment [2] it was -0.429; in experiment [3], 1.46; in experiment [4] it was 0.293; in experiment [5], 0.217; in [6], 2.33. Besides, the z-score in experiment [7] was 1.07 (inactive); in experiment [8] it was 0.135; in experiment [9], -0.319; in experiment [10] it was 0.139 (inactive); in experiment [11], 0.0991; in experiment [12] it was 0.172 (inactive). Besides, the z-score was -0.556 (inactive) in [13]; -0.149 (inactive) in experiment [15]; 0.0831 (inactive) in [16]; 0.693 (inactive) in [17]; 1.58 (inactive) in experiment [18]; 0.904 in experiment [19]. Moreover, the composite z-score in experiment [14] was -0.0098 (inactive); in experiment [20], 0.159.
As to `CCOC(=CC(=O)OC)CC(O)c1cccc(Cl)c1` (stereo not given), the z-score is 0.738 in [1]; 0.342 in experiment [2]; -0.0117 in [3]; 0.221 in [4]; -1.15 in experiment [5]; 0.363 in [6]. Besides, the z-score in experiment [7] was 0.0253 (inactive); in [8], -0.0603; in experiment [9], -0.69; in experiment [10], 0.0735 (inactive); in [11], 0.217; in experiment [12] it was -8.62 (active). Further, the z-score in [13] was -0.0412 (inactive); in experiment [15], 0.16 (inactive); in [16], -2.91 (inactive); in [17] it was 0.121 (inactive); in experiment [18], 1.08 (inactive); in experiment [19], 0.404. Moreover, the composite z-score in experiment [14] was -1.92 (inactive); in [20], -0.0091.
As to `Cc1ccc(S[C@]2(C(=O)NCc3ccccc3)CC(=O)N(C(C)C)[C@@H]2c2ccc(CO)cc2I)cc1`, the z-score in experiment [1] was -0.897; in [2], 0.152; in experiment [3] it was -0.274; in [4] it was -2.35; in [5] it was -3.15; in experiment [6], -0.0692. The z-score was -0.371 (inactive) in experiment [7]; -0.592 in experiment [8]; -1.12 in [9]; 1.65 (inactive) in experiment [10]; 0.059 in experiment [11]; -1.93 (inactive) in experiment [12]. Also, the z-score in experiment [13] is -1.63 (inactive); in [15], -0.0807 (inactive); in experiment [16], -0.964 (inactive); in experiment [17] it was 0.484 (inactive); in experiment [18], 0.329 (inactive); in experiment [19], -2.35. The composite z-score in [14] is -0.335 (inactive); in experiment [20], -0.253.
As for `COc1ccc(CCNC(=O)[C@@]2(Sc3ccc(C)cc3)CC(=O)N(Cc3cc(C(F)(F)F)cc(C(F)(F)F)c3)[C@@H]2c2ccc(CO)cc2I)cc1`, the z-score was 0.154 in experiment [1]; -0.208 in experiment [2]; 0.0649 in experiment [3]; -1.46 in experiment [4]; -1.96 in experiment [5]; -1.08 in experiment [6]. Further, the z-score in experiment [7] is -0.208 (inactive); in experiment [8], -0.165; in experiment [9], -2.1; in experiment [10], 0.469 (inactive); in experiment [11], 0.872; in experiment [12] it was -3.6 (inactive). Besides, the z-score in [13] was -2.46 (inactive); in experiment [15] it was 0.723 (inactive); in experiment [16] it was -1.33 (inactive); in experiment [17], 0.232 (inactive); in experiment [18], 0.214 (inactive); in experiment [19] it was -1.61. For the same molecule, the values for the composite z-score in experiment [14] and in [20] were -0.988 (inactive) and -0.291, respectively.
As to `CN(C)C(=O)[C@]1(CCC(=O)OC(C)(C)C)N=C(c2ccc(OCCCO)cc2)O[C@@H]1c1ccccc1`, the z-score in experiment [1] is 1.13; in experiment [2] it was -0.0645; in experiment [3], 0.41; in experiment [4], 0.387; in experiment [5], -0.014; in experiment [6], 0.101. The z-score in experiment [7] is 0.756 (inactive); in [8], -0.368; in experiment [9], 0.211; in experiment [10], 0.534 (inactive); in experiment [11], -0.0109; in [12], -0.0261 (inactive). For the same molecule, the z-score in [13] was 0.352 (inactive); in experiment [15], 0.248 (inactive); in experiment [16] it was 0.0653 (inactive); in [17] it was 0.0325 (inactive); in experiment [18], -0.384 (inactive); in experiment [19] it was 0.448. Moreover, the results for the composite z-score in experiment [14] and in experiment [20] were -0.19 (inactive) and -0.0773, respectively.
`C[C@H]1C2=C3C(CC[C@H]4C(OCc5ccc(F)cc5C(F)(F)F)OC[C@](C)([C@@H]34)N(C(=O)OC(C)(C)C)C2)C2COC(=O)OCC21` (stereo not given in full): the z-score is -1.17 in [1]; 0.338 in [2]; -0.659 in experiment [3]; -2.6 in [4]; -3.96 in experiment [5]; -0.255 in [6]. Further, the z-score is -1.06 (inactive) in [7]; -0.325 in experiment [8]; -0.183 in experiment [9]; 0.117 (inactive) in experiment [10]; -1.33 in experiment [11]; -0.0764 (inactive) in [12]. Besides, the z-score in [13] was -1.43 (inactive); in experiment [15], 0.371 (inactive); in [16], 0.235 (inactive); in [17], -0.698 (inactive); in experiment [18], -0.398 (inactive); in experiment [19], -1.18. Also, the composite z-score in experiment [14] is -0.047 (inactive); in [20] it was 0.572.
